Screening results: PubChem, Sanford-Burnham Center for Chemical Genomics
The list is not random: actives were taken first. Their share in the collection is about 3%.
SENP8 block-1: SENP8 protease inhibition | purified SENP8, Z-RLRGG-aminoluciferin cleavage, luminescence | inhibition, % at 10 µM | hit rate 1.2% among 330,000; in the data active means inhibition above about 50%
Target sequence (Q96LD8 whole entry, looked up): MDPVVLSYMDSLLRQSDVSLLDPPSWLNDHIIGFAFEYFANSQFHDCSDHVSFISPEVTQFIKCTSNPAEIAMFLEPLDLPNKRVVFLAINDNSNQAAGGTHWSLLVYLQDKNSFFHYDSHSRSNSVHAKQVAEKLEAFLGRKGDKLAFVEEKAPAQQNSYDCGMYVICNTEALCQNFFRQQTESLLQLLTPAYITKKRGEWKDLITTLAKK
SENP7 block: inhibitors of human SENP7 protease | hit rate 1.5% among 330,000 | AID 434973 | recombinant SENP7, Z-RLRGG-aminoluciferin luminescence, 40 min | inhibition, % at 5 µM | Q9BQF6;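 active means inhibition above about 50% at the single test dose, limit read from the data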;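 further: plate controls were DMSO with enzyme for no effect and no enzyme buffer wells for full effect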
PPC-1+TRAIL kill: compounds killing PPC-1 cancer cells with TRAIL present (potentiator screen, no TRAIL-free arm). PPC-1 cells + TRAIL, ATPLite viability luminescence. cell killing (% activity), % at 4 µM or 5 µM. hit rate 0.41% among 220,000;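 active means cell killing above 50% in the first pass at 4 µM, then a duplicate retest at 5 µM averaging 50% or more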;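 further: plate controls were cells with TRAIL plus DMSO for no effect and medium-only wells lacking cells for full effect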
C8 TRAIL sens: caspase-8 TRAIL sensitization | NB7+C8 cells + TRAIL, ATPlite viability luminescence | inhibition (viability loss, TRAIL sensitization), % at 10 µM | hit rate 1% among 360,000 | AID 624354;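 active means compounds causing at least 50% loss of cell viability in the single-dose screen, relative to plate controls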
SENP6 block: blocks the human protease SENP6 | Q9GZR1 | Recombinant SENP6 catalytic domain, aminoluciferin luminescence | inhibition, % at 10 µM | hit rate 1.8% among 330,000;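 active means inhibition above about 50% at the single tested dose, limit read from the data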;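 further: plate controls were DMSO wells with enzyme for no effect and DMSO wells lacking enzyme for full effect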
Target sequence (Q9GZR1 628-1112 limits assumed): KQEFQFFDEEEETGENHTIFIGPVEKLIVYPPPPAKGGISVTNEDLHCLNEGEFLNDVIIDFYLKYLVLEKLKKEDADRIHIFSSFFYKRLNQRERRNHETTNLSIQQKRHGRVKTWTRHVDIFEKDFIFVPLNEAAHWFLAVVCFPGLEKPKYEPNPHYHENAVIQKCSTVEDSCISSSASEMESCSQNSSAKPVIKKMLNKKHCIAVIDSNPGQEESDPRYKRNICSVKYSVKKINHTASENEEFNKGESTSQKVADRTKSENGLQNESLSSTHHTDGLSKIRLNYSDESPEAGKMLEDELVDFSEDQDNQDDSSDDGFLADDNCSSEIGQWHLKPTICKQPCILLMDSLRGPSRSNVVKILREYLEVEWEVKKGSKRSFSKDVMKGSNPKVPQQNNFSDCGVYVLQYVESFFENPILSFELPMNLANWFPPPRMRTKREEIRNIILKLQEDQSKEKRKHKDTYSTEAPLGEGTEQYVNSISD
SENP8 block-2: blocks human SENP8 cleavage of Nedd8 substrate | AID 602440 | hit rate 0.64% among 360,000 | Q96LD8 | inhibition, % at 20 µM | recombinant SENP8, Nedd8 substrate fluorescence; in the data active means inhibition mostly above about 40%, no sharp cut-off; inactive means mostly below about 27%
SENP8 inh conf: SENP8 (human) inhibition, single concentration confirmation; inhibition, % at 25 µM; purified SENP8, Nedd8-AMC/pro-Nedd8 cleavage fluorescence, 30 min; AID 624319; hit rate 15% among 1,400; shares compounds with SENP8 block-2; in the data active means inhibition mostly above about 39%, no sharp cut-off; inactive means mostly below about 34%
Active calls of the source: *; . = not tested or not shown.

SMILES	SENP8 block-1	SENP7 block	PPC-1+TRAIL kill	C8 TRAIL sens	SENP6 block	SENP8 block-2	SENP8 inh conf
Cc1csc(NC(=O)Nc2cccc(Cl)c2)n1	-12.7	6.4	13.3	12.9	8.5	17.2	.
O=[N+]([O-])c1cc([N+](=O)[O-])c(Oc2cc(F)ccc2F)cc1NN1CCCCC1	-5.3	-2.7	.	14.5	-0.1	55.3*	21.7
CC(Nc1ccc(Cl)cc1)c1cc(Cl)ccc1O (stereo not given)	-5.4	-7.8	28.0	-15.9	-9.6	25.9	.
CCN(CC)c1ccc(C(=O)NNC(=O)CCl)cc1	0.7	8.1	5.4	5.1	1.8	-4.5	.
C=CCc1ccc(OC(=O)c2ccccc2)c(OC)c1	-15.9	-4.3	15.1	2.6	-8.9	48.0*	12.3
CCC(C)C(NC(N)=O)C(=O)Nc1ccc(OCc2ccccc2)cc1 (stereo not given)	2.5	7.6	3.1	-22.9	-0.1	48.6*	20.0
CSc1nnc(Cc2cc(=O)[nH]c(=O)[nH]2)n1-c1cc(C)ccc1C	4.9	6.7	-0.1	-1.1	14.5	16.2	.
COc1ccccc1C(C)Nc1ccc(S(=O)(=O)N2CCN(C)CC2)cc1[N+](=O)[O-] (stereo not given)	6.0	-1.3	.	4.6	15.6	39.1*	12.9
COC(=O)C1CCN(Cc2c(C(=O)N3C[C@@H](C)O[C@@H](C)C3)nc3ccc(Cl)cn23)CC1	-3.3	-11.1	.	-14.6	-1.6	16.1	.
CCCCN1C(=O)c2ccc(C(=O)NC3(C)CCS(=O)(=O)C3)cc2C1=O (stereo not given)	2.9	1.0	.	4.3	-7.3	17.4	.
CCCN1CCC(C(=O)NC(c2ccc(Cl)cc2)c2ccsc2)CC1 (stereo not given)	.	.	.	-14.8	.	11.1	.
Clc1cccc(N/N=C/c2ccc(N3CCOCC3)cc2)c1	-17.3	-8.4	6.1	-5.3	-34.5	-163.9	.
N#Cc1cccc(C(=O)C(=O)N2CCN(C(=O)OCc3ccccc3)CC2)c1	.	.	.	-10.4	.	8.3	.
Cc1ccc(Cn2nc(-c3ccccc3)nc2-c2ccccc2)cc1	59.0*	68.1*	15.3	7.5	74.0*	43.7*	2.6
Cc1ccc(NC(=O)CN2CCc3cc4c(cc3C2)OCCCO4)cc1	10.2	5.6	.	-10.9	11.7	42.7*	4.0
COc1ccc(-n2nc3c(c2NC(=O)CCCl)CSC3)cc1	1.5	3.3	.	1.9	-24.2	9.4	.
CCOC(=O)C1CCCN(C(=S)Nc2cccc(Cl)c2C)C1 (stereo not given)	5.0	3.3	14.1	1.4	-13.1	13.9	.
COC(=O)CCCC1=CC2=C(c3ccccc3)C(=O)C(C)(OC(=O)C3CCCC3)C(=O)C2=CN1C1CCCCC1 (stereo not given)	-14.0	-12.2	15.6	-3.7	1.3	43.6*	49.0*
CC(C)[C@H](NC(=O)N1c2ccccc2NC(=O)[C@@H]1C(C)C)C(=O)N[C@@H](Cc1ccccc1)C(=O)O	0.2	0.4	.	-3.9	-10.1	53.6*	-0.6
CCC(=O)Nc1ccc(Br)cn1	0.4	7.7	7.4	-0.5	1.0	4.9	.
CCN(C(=O)CN1CCN(c2cccc(C(F)(F)F)c2)CC1)c1c(N)n(Cc2ccccc2)c(=O)[nH]c1=O	9.3	1.9	-5.6	3.2	6.5	19.4	.
CCOC(=O)CC(=O)CSc1nc2ccc(C)cc2cc1C#N	-0.4	-10.4	14.2	4.0	13.5	-49.5	.
CCC(C)(C)c1ccc(Oc2cccc(C(=O)O)c2)cc1	20.7	-0.3	-3.9	18.2	46.7	14.9	.
CC(=O)Nc1ccc(-c2nc3ccc(NC(C)=O)cc3o2)cc1	0.6	-4.8	.	1.8	12.9	-303.4	.
CCOc1ccc(NC(=O)[C@@H](NC(=O)OCc2ccccc2)[C@@H](C)CC)cc1	4.9	4.5	2.9	-0.3	4.5	6.6	.
SMILES	SENP8 block-1	SENP7 block	PPC-1+TRAIL kill	C8 TRAIL sens	SENP6 block	SENP8 block-2	SENP8 inh conf
Cc1ccc(NC(=O)C(=O)c2c(-c3ccccc3)cc3ccccn23)cc1S(=O)(=O)N1CCOCC1	14.3	2.0	11.4	9.1	31.0	52.0*	27.5
COc1ccc(-n2nc(C(=O)NCC(=O)NCCCN3CCOCC3)c3ccccc3c2=O)cc1OC	-0.7	9.0	.	-11.2	-14.6	-4.5	.
Cc1[nH]nc(N2CCCCC2)c1[N+](=O)[O-]	1.1	4.9	24.8	3.3	-5.3	44.2*	6.4
COCCCNC(=O)c1ccc2c(c1)OCO2	-1.9	4.5	22.3	32.8	1.2	44.6*	11.8
COc1ccc(/C=N/n2cncn2)cc1Cn1nc(C)c([N+](=O)[O-])c1C	-0.2	3.7	1.4	-4.4	2.7	27.5	.
CCOCCCNC(=O)C1CCCN(S(=O)(=O)CC)C1 (stereo not given)	-2.4	-0.9	-2.3	1.8	-0.2	45.5*	-4.0
CSCCC(=O)N1CCN(CC(=O)N2CCCC2)CC1	0.7	1.6	.	-10.7	-21.0	13.6	.
COc1cccc(C(=O)OCC(=O)Nc2cc(C)c(C)cc2[N+](=O)[O-])c1	-1.6	0.1	15.8	-0.7	-1.3	14.2	.
Cc1cccc2c(N=O)c(O)[nH]c12	-8.7	-8.8	-0.3	-13.7	-22.7	2.4	.
O=C(CSC1=NNC(c2ccccn2)S1)Nc1ccccc1 (stereo not given)	3.9	9.0	8.0	2.3	-18.0	47.6*	19.6
O=C1C(Cl)=C(N2CCN(Cc3ccccc3)CC2)C(=O)N1c1ccccc1	-3.8	-4.1	-5.1	-2.9	-12.2	48.2*	10.6
O=C(c1cc(F)c(F)c(F)c1F)N1CCN(Cc2ccc3c(c2)OCO3)CC1	2.9	2.2	.	9.4	-7.6	21.3	.
C/C(CC(C)C)=N/Nc1ccc([N+](=O)[O-])cc1[N+](=O)[O-]	-0.4	-2.3	3.4	4.7	-25.9	33.5	.
O=C(Nc1ccccc1)c1ccc(Nc2c([N+](=O)[O-])cc([N+](=O)[O-])c3ccccc23)cc1	-5.1	-4.0	19.5	31.2	9.4	55.6*	30.9
O=C(O)/C=C/C(=O)Nc1ccc(O)cc1	-4.3	-3.8	3.2	-14.8	-10.1	80.9*	31.3
O=[N+]([O-])c1ccccc1NC1CCN(Cc2ccccc2)CC1	1.2	10.6	16.9	6.4	-15.8	44.2*	19.7
CC1=CC2(O)OCCN(CCO)C2=CC1=O (stereo not given)	8.3	3.1	16.5	4.4	8.9	44.2*	31.9
CC(OC(=O)CCN=C1NS(=O)(=O)c2ccccc21)C(=O)Nc1ccc(N(C)C)cc1 (stereo not given)	-14.0	8.0	.	1.1	-17.7	45.2*	18.1
CCOc1ccc(N=Nc2c(=O)[nH]n3c(=O)c4c([nH]c23)CCCC4)cc1	-8.4	-1.5	-2.6	-4.0	-15.4	53.5*	10.4
O=C(CNC(=O)C1(c2ccccc2)CC1)Nc1ccc(F)c(F)c1	-1.4	-7.7	.	-16.8	-17.2	7.1	.
c1cncc(-c2nc3ccccc3s2)c1	10.1	46.2	-5.7	-13.4	45.9	14.5	.
CCN(CC)C(c1ccc(F)cc1)c1nnnn1CC1CCCO1 (stereo not given)	6.9	-0.2	2.5	3.1	-0.8	45.3*	-12.9
